# Data: PubChem BioAssay
# Columns and labels:
# [1] = test system: Human papillomavirus type 1a protein E7 (residues 44-93); assay: HPV1a E7 fragment binders on microarrays, primary screen, biochemical, small-molecule microarray, residues 44-93, 635 nm fluorescence (AID 1108); details: small-molecule microarray binding, fluorescence 635 nm; higher = more signal;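 note: E7 fragment applied at 1 µg/mL in TBST for 1 h at 4 C; score combines spot fluorescence with its signal to noise ratio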
# [2] = modulators of HCV replicon luciferase signal, primary screen, HCV replication inhibitor project, Huh7 cells, luciferase reporter (AID 1109); details: 48 h, higher = more signal;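 note: huh7 hepatoma cells harbouring a luciferase neomycin HCV replicon reporter; luciferase luminescence as measure of HCV replicon replication; test concentration not given here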
# [3] = target: Left-right determination factor 2 (Homo sapiens) (UniProt O00292); assay: LEFTY2 binders on small-molecule microarrays, primary screen, biochemical, small-molecule microarray, 635 nm fluorescence scan (AID 1110); details: LEFTY2 binding, higher = more signal
# [4] = target: Calmodulin-1 (Homo sapiens) (UniProt P0DP23); assay: CALM1 binders on microarrays, EGTA buffer, profiling panel, biochemical, small-molecule microarray, Cy5-labelled CALM1 (AID 1111); details: Cy5-CALM1 binding fluorescence, higher = more signal;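 note: labelled calmodulin applied in Tris saline Tween buffer holding calcium plus EGTA and DTT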
# [5] = target: Calmodulin-1 (Homo sapiens) (UniProt P0DP23); assay: calcium-bound CALM1 binders on microarrays, profiling panel, artefact control for SMM control-protein annotation, biochemical, small-molecule microarray, Cy5-labelled CALM1, plus calcium (AID 1112); details: Cy5-CALM1 binding fluorescence, higher = more signal;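 note: score merges spot fluorescence with signal to noise from triplicate slides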
# [6] = small-molecule microarray binders of probe aWnt5a, primary screen, biochemical, biotinylated probe, 635/667 nm fluorescence (AID 1113); details: higher = more signal;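 note: score merges 667 nm fluorescence intensity with signal-to-noise per printed feature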
# [7] = small-molecule microarray binders of probe aShh, primary screen, biochemical, biotinylated probe, 635/667 nm fluorescence (AID 1114); details: higher = more signal;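 note: probe is biotin-labelled aShh protein from a stem cell growth factor screen; measures binding of labelled protein to compounds printed on the slide; score merges feature fluorescence at 667 nm with signal-to-noise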
# [8] = small-molecule microarray binders of probe aNog, primary screen, biochemical, biotinylated probe, 635/667 nm fluorescence (AID 1115); details: higher = more signal;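 note: probe is biotinylated aNog protein used at 0.15 µg/mL for 1 h at 4 C; z-score combines 667 nm fluorescence of each spot with its signal to noise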
# [9] = target: Torsin-1A-interacting protein 1 (Homo sapiens) (UniProt Q5JTV8); assay: LAP1 binders from COS7 cell lysate, primary screen, small-molecule microarray, 635/667 nm fluorescence (AID 1116); details: COS7-hLAP1 lysate binding, 635 nm fluorescence, higher = more signal
# [10] = target: Alpha-bungarotoxin (Bungarus multicinctus) (UniProt P60615); assay: alpha-bungarotoxin binders on microarray, profiling panel, artefact control for SMM control protein annotation, biochemical, small-molecule microarray, Alexa647 label, 635/667 nm fluorescence (AID 1117); details: alpha-BTX-A647 binding fluorescence, higher = more signal
# Chain of Alpha-bungarotoxin (Bungarus multicinctus) (P60615 whole entry, looked up): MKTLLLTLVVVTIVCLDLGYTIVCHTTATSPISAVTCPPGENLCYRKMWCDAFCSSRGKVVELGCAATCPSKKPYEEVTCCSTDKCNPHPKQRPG
# Chain of Left-right determination factor 2 (Homo sapiens) (O00292 whole entry, looked up): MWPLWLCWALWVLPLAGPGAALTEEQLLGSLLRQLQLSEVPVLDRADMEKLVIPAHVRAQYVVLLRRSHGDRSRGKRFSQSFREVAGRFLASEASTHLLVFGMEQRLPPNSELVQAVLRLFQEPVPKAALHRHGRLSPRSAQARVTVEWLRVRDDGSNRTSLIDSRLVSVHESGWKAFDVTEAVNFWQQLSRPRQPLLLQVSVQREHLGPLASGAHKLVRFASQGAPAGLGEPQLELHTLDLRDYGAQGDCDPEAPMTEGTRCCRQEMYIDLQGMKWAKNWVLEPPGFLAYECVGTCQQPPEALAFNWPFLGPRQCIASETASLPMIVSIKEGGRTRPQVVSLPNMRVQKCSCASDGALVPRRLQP
# Chain of Torsin-1A-interacting protein 1 (Homo sapiens) (Q5JTV8 whole entry, looked up): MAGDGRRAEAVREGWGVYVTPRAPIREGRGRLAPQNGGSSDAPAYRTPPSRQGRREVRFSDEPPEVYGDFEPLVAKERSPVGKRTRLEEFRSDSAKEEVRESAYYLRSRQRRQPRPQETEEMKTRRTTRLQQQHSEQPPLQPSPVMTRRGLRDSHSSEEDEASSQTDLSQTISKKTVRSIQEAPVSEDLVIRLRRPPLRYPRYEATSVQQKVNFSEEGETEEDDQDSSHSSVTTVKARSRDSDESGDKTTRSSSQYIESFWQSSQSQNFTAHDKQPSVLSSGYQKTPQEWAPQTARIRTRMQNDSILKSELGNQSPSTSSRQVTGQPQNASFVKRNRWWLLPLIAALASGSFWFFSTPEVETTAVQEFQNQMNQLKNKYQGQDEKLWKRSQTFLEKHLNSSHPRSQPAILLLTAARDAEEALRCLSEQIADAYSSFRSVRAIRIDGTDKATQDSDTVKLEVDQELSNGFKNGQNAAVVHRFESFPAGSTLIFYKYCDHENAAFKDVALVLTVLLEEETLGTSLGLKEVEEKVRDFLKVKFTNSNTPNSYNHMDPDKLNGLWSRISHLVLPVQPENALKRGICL
Compound,composite z-score [1],z-score [2],composite z-score [3],composite z-score [4],composite z-score [5],composite z-score [6],composite z-score [7],composite z-score [8],composite z-score [9],composite z-score [10]
COC(=O)[C@@]1(Cc2ccc(F)cc2)[C@H]2c3cc(C(=O)N4CCCC4)n(CCF)c3C[C@H]2CN1C(=O)c1ccccc1,1.13,-1.43,-0.359,2.74,1.32,1.04,1.79,2.99,2.42,0.602
C=C(/C=C/CNS(=O)(=O)c1ccc(C)cc1)[C@H](O)[C@H]1CCCN1S(=O)(=O)c1ccccc1[N+](=O)[O-],-0.197,-2.48,0.77,-0.115,-0.795,-0.119,-0.138,-0.272,0.581,0.616
COC(=O)[C@@]1(Cc2ccc(OC)cc2)[C@H]2c3cc(C(=O)N(C)C)n(Cc4ccccc4)c3C[C@H]2CN1C(=O)c1ccccc1,1.34,-1.66,-0.367,1.63,1.03,-0.0681,-0.12,-0.759,-0.681,0.187
CC(C)N1C(=O)[C@@]2(c3ccc([N+](=O)[O-])cc3)CC(=O)N(C3CCCCC3)[C@@H]2c2ccc(CO)cc21,-0.242,0.711,0.11,-0.561,-0.593,-0.1,-0.0553,-0.305,0.214,0.329
NC(N)=NCc1cn(CCc2c[nH]c3ccccc23)nn1,0.712,-1.66,1.23,-0.732,-1,-0.114,0.0141,-0.158,0.615,0.755
CC(C)C(O)C1C=CC2C(=O)N(C)C(=O)C2N1N(c1ccccc1)c1ccccc1 (stereo not given),-0.192,0.865,0.0172,0.107,0.368,-0.0165,0.14,0.603,0.251,0.218
CCOC(=O)C[C@H]1[C@H](OC(=O)c2ccccc2-c2ccccc2)[C@@H](NC(=O)c2ccc3ccccc3n2)c2cc(OCCCO)ccc2N1C(=O)c1ccc2ccccc2n1,0.437,-0.863,0.152,-0.0654,-0.127,-0.174,-0.265,-0.328,0.358,0.567
CC(C)(C)OC(=O)CC[C@]1(C(=O)O)N=C(c2ccc(OCCCO)cc2)O[C@H]1c1ccccc1CN=[N+]=[N-],-0.391,0.0879,-0.688,0.32,0.81,-0.136,0.0668,0.718,0.69,-0.489
NC(=O)NCC#Cc1ccc2c(c1)[C@]1(C(=O)N2)[C@H](c2ccc(O)cc2)N2[C@H](c3ccccc3)[C@H](c3ccccc3)OC(=O)[C@H]2[C@@H]1C(=O)Nc1nc2ccccc2s1,0.89,-1.27,0.413,0.563,0.229,0.168,0.246,0.563,0.633,1.23
CC(C)c1ccc(NN2C(C(O)c3ccco3)C=CC3C(=O)N(c4ccccc4)C(=O)C32)cc1 (stereo not given),0.729,3.21,0.183,2.07,0.941,0.0629,0.279,1.47,0.93,2.69
COCCOC(=O)N1C(=O)[C@@]2(c3cc(C#Cc4ccc(OC)cc4)ccc31)[C@H](C(=O)N1CCN(c3ncccn3)CC1)[C@H]1C(=O)O[C@H](c3ccccc3)[C@H](c3ccccc3)N1[C@@H]2c1ccccc1OCCO,1.23,-0.509,0.0641,0.551,0.858,-0.131,-0.0011,0.187,0.931,1
